PubChem BioAssay AID1508600 (Functional Genomics Laboratory (NCATS/FGL), 2020)
About 3,700 (7%) of roughly 53,000 sequences were called active.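 How the source made its calls: active means gene knockdowns whose robust z-score for IL-1 alpha signal is at least 2 or at most -2, so actives lie on both sides; inactive means the rest.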 Many of the other results were omitted from the sample, so actives are more common in it than they were.

experiment: Components of the Cytosolic LPS Sensing Pathway: Gene Identification via Genome-wide siRNA Screen; conditions: RAW264.7 macrophages, IL-1a HTRF, actives lie on both sides, screened at 100 nM (by protocol), cells primed 5 h with Pam3CSK4 first
Description: Non-canonical inflammasome activation by cytosolic LPS is a critical component of the host response to Gram-negative bacterial infection, however we lack a comprehensive understanding of the cellular processes that control this pathway. Here we describe a genome-wide siRNA screen to identify genes regulating the mouse macrophage IL-1 alpha response to cytosolic LPS.
RAW264.7 cells were maintained in complete DMEM media, comprising DMEM with 4.5 g/L glucose, 10% FBS (Gemini Bio-Products, West Sacramento, CA), 2 mM Glutamine (Lonza) and 20 mM HEPES (Lonza), hereafter complete DMEM.
The RNAi screen was conducted in 384-well format using the Ambion Silencer Mouse Genome siRNA Library (#4391425), which consists of three unique, nonoverlapping, nonpooled siRNAs for each of 17,000 gene targets. siRNA reagents ([…]) were stamped into 384-well white flat-bottom microplates (Corning, 3570) using a Velocity11 VPrep liquid handling system (Agilent) integrated into a BioCel robotic platform (Agilent) in columns 1-22, leaving columns 23-24 empty for negative (Ambion, Negative control #1) and positive (mouse Casp4) controls, respectively. The median value of each plate's negative control column was used to normalize sample wells, and the positive control was used to assess transfection efficiency and assay performance.
Lipofectamine RNAiMAX Transfection Reagent ([…]; Invitrogen) was added in […] serum-free, antibiotic-free media to plate wells using a Thermo Scientific Matrix WellMate and Microplate Stacker. Plates were incubated for 45 min at room temperature to allow for the sufficient formation of siRNA-lipid complexes. Cells were seeded at a density of 1x10^4 cells per well in 20 microL media containing 20% (vol/vol) FBS without antibiotics. The final concentration of siRNA in each well was 100 nM. Cells were cultured for 48h at 37 degrees C in 5% CO2 before addition of […] of TLR ligand Pam3CSK4 for 5 hours. The medium was then removed, replaced with […] growth media and cell were transfected with […] of LipidA and TransIT-TKO (Mirus) for 24 hour. At the end of the LipidA treatment, […] of supernatant was transferred to a 384 Greiner Bio-one non-binding low volume plate and […] of IL-1a HTRF reagent (Cisbio, 62MIL1APEH) was added and incubated at room temperature overnight. The plates were read on an EnVision plate reader (PerkinElmer). Cell viability was measured by adding 20ul Cell Titer Glo to the original plate and running a luminescence read on the EnVision. The quantified IL-1a signal for each siRNA gene-targeted well was divided by the median of the negative control wells and multiplied by 100 to achieve a negative control normalized value for each well/siRNA. This normalized value was then used to generate a robust z-score by first taking the log of each value and then by subtracting the median and dividing by the […].

Sequence | z-score
GGUGAUCCUUAUGCUGUUATT against Ehmt2 | 0.305 (inactive)
GGUGGCACUCUUUCAGAUCTT against Dennd1a | 2.08 (active)
GGCGGUCAAGGGAAAAACATT against Tcf7 | 2.19 (active)
GCUAAUCACCAAAGCUGAGTT against Larp7 | 0.546 (inactive)
GGGAAAAUCCACUUUUAAGTT against Hs2st1 | -0.0469 (inactive)
GGAGCACAGAAAACACAAGTT against Ncan | 3.41 (active)
GGUGGUCUACAGAAAAUUCTT against Ncf1 | -0.908 (inactive)
GGACAGACUGAUUAAGAAATT against Paqr8 | -0.569 (inactive)
GGGAUCAACAUUUACCGAATT against Ablim1 | 0.596 (inactive)
GGUUUUAGGAUCCUAGAAGTT against Ap1s1 | 0.957 (inactive)
CCCUCACAAUGAUCGAUUUTT against Tkt | -0.885 (inactive)
GGUACAAAGACUGACGAGUTT against Gnptg | 0.00278 (inactive)
GGUCCCUGUGAACAAGCUGTT against Serpinf1 | 1.12 (inactive)
GGCUGUCUUACAAUGUAAUTT against Gabrb2 | -0.638 (inactive)
GCAACGUGAAACAUAUUCUTT against Cpb1 | 1.69 (inactive)
GGAGCACAGGAAAAUAUAUTT against Mdm2 | 0.561 (inactive)
GCAGAUAGAAGACUGGAAUTT against 1700024G13Rik | 0.424 (inactive)
GGGAACAAGGAACUCAAAGTT against Cadm1 | 1.69 (inactive)
CGGCAGAUUGCUGCUUUGATT against Vmn2r122 | 2.73 (active)
GGUUAUCAUCUUGUGAAAATT against Srpk1 | -0.628 (inactive)
GGGUUGUGGCUGCUACUAUTT against Pira2 | 2.18 (active)
CGACUGGAAUCUAAUAACUTT against Fgf2 | 0.987 (inactive)

Sequence | z-score
GGACUUACAUGGAAUUUUATT against Eftud2 | -2.07 (active)
GCACUUGACAAGCAACAGUTT against Jup | -2.3 (active)
GCCAUGUGAGACUCUUAUATT against Slc2a9 | 0.62 (inactive)
CCAAUAAAAGUUGAGAGCUTT against Krt18 | -0.272 (inactive)
GGAAGAAUAAAGUGCUUUGTT against Chga | 2.27 (active)
GCAUACCGGAUAAACUGAATT against Apoc1 | -0.916 (inactive)
GGUGACUUUUUGGUACAGATT against Mthfr | 0.558 (inactive)
GGAGAAACAUCAAUUGCACTT against Thbs2 | -0.0207 (inactive)
GGAAUUGUCAGGUCUUGAATT against Tmem174 | -0.311 (inactive)
GCAGUACGCUGCAUUUAAATT against Mtrf1l | 0.551 (inactive)
GCCACUGUUGUGUAAACUATT against Rap2a | 2.01 (active)
GGCCCUGUGUUUAUCAAAGTT against Cntn3 | 0.814 (inactive)
GGCAAGAAAUUCUUCAGCATT against St8sia3 | -1.38 (inactive)
GGUGUGUAUGGUGCUAGGATT against Olfr1507 | -2.43 (active)
GGGAAUGAACCUAGAAGAGTT against Tymp | -1.2 (inactive)
GGAGUUGCCAUGCUCAACATT against Olfr808 | 0.193 (inactive)
GCUACCUCUGACGACCAAGTT against Slc23a3 | 1.11 (inactive)
GGAAACCUUUUCAUUAACATT against Il23r | 0.138 (inactive)
GGUGACAACACUUGUCAACTT against Ctnna2 | -0.551 (inactive)
GGUGCAUGGAAAAAAAUUATT against Neil2 | -0.691 (inactive)
CCCACCUAGGUUCAUCCCATT against Fat1 | -1.4 (inactive)
CGGCGGUUUAAUGAAAAUATT against Cbfa2t2 | -2.58 (active)

Sequence | z-score
GGAACCAAUCUUGGUCUCATT against Tln2 | -0.66 (inactive)
GCAUGUUCGCACGUGUCAATT against 5330439B14Rik | -1.05 (inactive)
GGGAGCUAAGAAGAUUCAUTT against Mul1 | 0.89 (inactive)
GCAAUGCAAAAGAUGCCCUTT against Chchd7 | 0.0804 (inactive)
GGUGUUGAGUUCAAGUCUATT against Dennd11 | -0.468 (inactive)
GGCACAGUUCUGGAAGAUGTT against Qtrt1 | -1.02 (inactive)
GGACUGUUUUGUCUUGAAGTT against Gm5124 | -1.04 (inactive)
GUAUGUUCAUAUGGUUUUCTT against Swi5 | 2.33 (active)
CUCCUCAGUCAACAAGAACTT against Hoxc11 | 0.176 (inactive)
GCAUGCUUAAGCCUAUAAATT against Ncstn | -1.88 (inactive)
CGAGCAUGCAUUCAAAGGATT against Lrrc3b | 1.33 (inactive)
GGCAAACAUUUCAAAUACATT against Tgm4 | 2.12 (active)
CCACUCUAAUGAUGUUUUUTT against Slc46a3 | 0.411 (inactive)
CGUGCUUAGCAAUCUGAAUTT against Bcl6b | 2.44 (active)
CCCACAUUGCUUACCUUUCTT against Zfp523 | -0.762 (inactive)
GGGAACAAGUUGAGCUACUTT against Ebp | -0.0574 (inactive)
GGAAGAAGAAGGAGCUAGATT against Slu7 | -2.2 (active)
GGAAGACGAAGAGUUUGGATT against Aqp5 | 2.37 (active)
GGGAAAUCCGAUAUUCCCUTT against Lats2 | 1.1 (inactive)
GGGAAUGAGUCAGCUCUUUTT against Cd163 | -0.667 (inactive)
CGAGGGUCUGAAAAAUUACTT against Ighg | 1.28 (inactive)
GGAACUGAGCCAAGAAGCUTT against Prox2 | -2.16 (active)

Sequence | z-score
GGCUGUAUGACUCAGCUCUTT against Olfr711 | -0.912 (inactive)
GCCAGUAUUAGCCUAGAUCTT against Vstm5 | -1.65 (inactive)
CGAGAGUGAUGCGCAUUUCTT against Sf3b5 | -3.04 (active)
CGUGCUCAUUUAGGUUAUATT against Zfp57 | 1.15 (inactive)
GGGCAAUUAUCUUUGUUAUTT against Olfr589 | -0.0712 (inactive)
GGGUGUGUUUUUAUGUGUUTT against Lcp2 | 2.57 (active)
CCUAUCAGACUGUAAUAAGTT against Kdm2b | -0.404 (inactive)
GGACAAAAGACACAUGUUGTT against Miip | -0.674 (inactive)
GGAACCUAUGGAAGGCGUATT against Ino80b | 2.64 (active)
GGGAUGAAGUCCUGGAUAATT against Atp6v1g1 | -0.953 (inactive)
GGCCUUUGUACAGGACCCATT against Tor2a | -1.01 (inactive)
GCCCUACCAAAGACACUAGTT against Lrch4 | -2.31 (active)
GCAGGAGUUUAUCAGAGGATT against Prim2 | -1.64 (inactive)
GGAUUUUCAAAGAGGACACTT against Cdca7l | 0.735 (inactive)
CGUGACUCUGCUUUAACUCTT against Col27a1 | -2.27 (active)
GCUACAGCAGACAUAGAAATT against Sparcl1 | 0.0109 (inactive)
GGAACUCAGUCAGGACCAATT against Hnf4aos | 0.954 (inactive)
GGAGAACUUCAGUGAGUCCTT against Ambp | -2.43 (active)
GGAGUGUGCCCUGAAAGAUTT against Psrc1 | -0.215 (inactive)
GGAAAAUGCUGUCCAGUGGTT against Rdh11 | -0.858 (inactive)
GCAGAAAUUAACAAGUCUCTT against Kif2c | 0.816 (inactive)
GGAUACAAGAAACCUUAAGTT against Os9 | 1.09 (inactive)

Sequence | z-score
GCUUCAUGGAUGCAAUUGATT against Adhfe1 | -0.659 (inactive)
GGUGACUCCAAGAAUGUGGTT against Wfdc1 | -0.703 (inactive)
GGGACAUGUUUUGAUAAAGTT against Yy1 | -0.591 (inactive)
GGCUAAUACAUAAAGUAGUTT against 4930515G01Rik | 0.452 (inactive)
CCUCUGCGCAAUUUAGAGATT against Npb | 1.1 (inactive)
GGUGCCUCAGAGUAAAUAUTT against Cdk2ap1 | -0.895 (inactive)
GCCGUAUCGAUUCUAUUUCTT against Slc6a17 | 1.09 (inactive)
GCAUAUAAGAGAAGUGCCUTT against Parl | 0.298 (inactive)
GGACCGGUUUAUUUGGCGGTT against Mmp2 | 3.43 (active)
GCCAGGACAAUCUGACUAUTT against Napsa | 3.48 (active)
GCUCCUCAUGAUAUUGGCCTT against Nagk | 0.239 (inactive)
CCACAAAGGAAUUCAUGAGTT against Dhx16 | -1.41 (inactive)
CGAGCUCAGGUGAGAAAUUTT against Pfpl | 0.924 (inactive)
GGUGAUAAAGUCAUUCCACTT against Adh1 | 0.759 (inactive)
GGGUGAAGAGAGAUGAAAATT against Krt82 | 1.64 (inactive)
GCUACUUGUUGAGACCCAATT against Esr1 | -0.616 (inactive)
AAAAAACAGCACCCUGAUGTT against Olfr204 | 1.1 (inactive)
GGGCAGGUGGAUGUGGAAATT against Ryr2 | 0.546 (inactive)
CCAGGUGAAAACCAGGAUATT against Olfr205 | 0.925 (inactive)
GCUAUGUGAAUUUGUAUGATT against Parp11 | 0.398 (inactive)
GGAGGAUUCAUGCUUUGUUTT against Morc2b | 0.238 (inactive)
